From PubChem
MCF10A rerep = induces DNA re-replication in MCF 10a normal breast cells. Potency, µM (highest dose often 46.1 µM), without a hit: at the top dose activity, positive = re-replication, actives largely listed as activators. AID 624296. 350,000 compounds, 2.9% hits. MCF 10A DNA re-replication, Hoechst nuclear intensity, 48 h; further: % of control where 0% means no effect; nearly all actives have a fitted effect of over 50% in size
VP16 counter = counter-screen for ROR gamma inhibitors: Gal4-VP16 reporter; 310,000 compounds, 3.5% hits; Potency, µM (series often up to 53.6 µM), for inactives: at the top dose activity, negative = inhibition, hits mostly inhibitors; Drosophila S2 Gal4-VP16 UAS-luciferase, luminescence, 20 h;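 further: Gal4-VP16 expression switched on by copper sulfate through the metallothionein promoter; on the % scale 0 is the no-effect control and ±100 the full control effect; nearly all actives have a fitted effect of over 50% in size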
RORgamma inh = ROR gamma (mouse) transcription inhibition. P51450. 310,000 compounds, 5.4% hits. Potency, µM (series often up to 53.6 µM), inactives show top-dose activity change, negative = inhibition, usual class: inhibitors. Drosophila S2 Gal4-RORgamma UAS-luciferase reporter, 20 h; further: on the % scale 0 is the no-effect control and ±100 the full control effect; nearly all actives have a fitted effect of over 60% in size
Target sequence (P51450 whole entry, looked up, the tested form may be a part): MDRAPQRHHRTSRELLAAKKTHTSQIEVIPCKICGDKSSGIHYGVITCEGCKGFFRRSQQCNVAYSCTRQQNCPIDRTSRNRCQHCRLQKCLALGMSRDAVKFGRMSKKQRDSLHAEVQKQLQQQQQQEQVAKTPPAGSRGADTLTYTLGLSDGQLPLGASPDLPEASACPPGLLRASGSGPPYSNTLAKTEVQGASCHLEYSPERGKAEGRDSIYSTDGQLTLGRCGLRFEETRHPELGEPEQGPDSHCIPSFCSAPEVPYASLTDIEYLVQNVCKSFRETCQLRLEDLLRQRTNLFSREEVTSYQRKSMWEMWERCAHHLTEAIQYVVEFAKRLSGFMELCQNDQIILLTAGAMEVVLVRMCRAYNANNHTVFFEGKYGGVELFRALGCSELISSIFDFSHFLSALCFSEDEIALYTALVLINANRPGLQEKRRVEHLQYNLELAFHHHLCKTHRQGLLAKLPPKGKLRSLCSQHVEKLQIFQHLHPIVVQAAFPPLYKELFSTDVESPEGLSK
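Drosophila Schneider cells stably carrying a metallothionein-driven Gal4 DBD–ROR gamma fusion and a UAS-Photinus luciferase reporter were exposed to compound for 1 hr, then induced with copper sulfate (700 uM final) for 20 hr at ambient temperature before luminescence reading.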
SW480 rereplic = induces DNA re-replication in SW480 colon adenocarcinoma cells; SW480 DNA re-replication, Hoechst DNA content imaging, 48 h; Potency, µM (highest dose often 46.1 µM), for the others: top-dose re-replication activation, usual class: activators; 340,000 compounds, 1.8% hits; AID 624297; further: % of control where 0% means no effect; nearly all actives have a fitted effect of over 55% in size
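Image-based read-out: total Hoechst fluorescence of nuclei (405 nm excitation, 500-530 nm emission), with hits raising the fraction of high-intensity nuclei. SW480 colon cells incubated 48 hr with compounds at 37 C.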
ELG1 DNA repair = inhibitors of ELG1-dependent DNA repair in HEK293T cells; HEK293T ELG1-luciferase reporter, luminescence, 16 h; DNA damage induced by 5-fluorouridine; 330,000 compounds, 2.3% hits; Potency, µM (highest dose often 46.1 µM), for inactives: top-dose activity change, negative = inhibition, most hits filed as inhibitors; further: on the % scale 0 is the no-effect control and ±100 the full control effect; nearly all actives have a fitted effect of over 55% in size
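Step one: seed 2,000 cells per well. Step two: pin-transfer compound or DMSO alongside 5-fluorouridine. Step three: incubate 16 hr, 37 °C, 5% CO2. Step four: add ONE-Glo, wait 30 min, read luminescence.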
Numbers without * were called inactive; ? = inconclusive; / = not tested or not shown; [ ] = dose if it differs, or a comment. Sampled rows, rich in hits. Any-hit rate of the full collection: about 10%. The call rests on the fitted dose curve; in most records, active means well fitted curve in the direction sought with a large enough effect; inconclusive means small, poorly fitted or top-dose-only effect, or another doubt; inactive means no such curve, though single readings can be large; an effect the other way counts as inactive or inconclusive. Potency means the concentration at half of the fitted maximal effect.

SMILES	MCF10A rerep	VP16 counter	RORgamma inh	SW480 rereplic	ELG1 DNA repair
COc1cccc(Nc2nc3ccccc3nc2-n2nc(C)cc2C)c1	7%	-5%	-35%	?	2%
COc1ccc(NC(=O)/C(C#N)=C\c2cc(C)n(-c3ccc4c(c3)OCO4)c2C)cc1	5.2µM*	0%	?	10µM*	-22%
COc1ccc(NC(=O)/C(C#N)=C/c2ccc(-c3ccccc3C(=O)O)o2)cc1	-13%	-3%	20%	0%	4%
COc1cccc(OCc2ccc(Cl)cc2)c1C#N	27%	?	?	-4%	?
COc1ccccc1NS(=O)(=O)c1cc(NC(=O)CCc2nc3ccccc3c(=O)[nH]2)ccc1C	7%	/	/	?	13µM*
Cc1ccc(C(=O)Oc2ccc(/C=C3\C(=N)N4N=C(N5CCOCC5)SC4=NC3=O)cc2)cc1	-1%	13µM*	?	0%	?
O=C(CCNS(=O)(=O)c1cccs1)N1CCc2ccccc2C1	-2%	-7%	30%	-3%	?
Cc1ccn2c(Nc3ccc4c(c3)OCO4)c(-c3ccc(O)cc3)nc2c1	?	-5%	-11%	-7%	19%
CC(C)C(=O)c1cn(CC(=O)N2CCCc3ccccc32)c2ccccc12	19%	3%	16%	4%	-24%
CCCCC(=O)NC(=S)Nc1ccc(Cl)c(C(=O)O)c1	-31%	0%	-13%	-38%	-4%
Oc1c(Br)cc(/C=N/n2c(-c3ccccc3)n[nH]c2=S)cc1Br	-9%	1%	?	0%[9.22 µM]	-9%
CCc1ccc(N/C(SCc2ccccc2C)=C(/C#N)C(=O)NCc2ccco2)cc1	-38%[0.0737 µM]	-18%	?	3.7µM*	-13%
CC(C)CC(=O)/C(=C/c1ccc(N(C)C)cc1)n1cncn1	-1%	8%	28%	-1%	7%
N#Cc1c(-c2ccncc2)cc(-c2ccc(F)cc2)nc1N	-1%	-9%	-17%	1%	10%
COc1cc2c(cc1OC)C1(Nc3c-2c(-c2ccccc2)nn3-c2ccccc2)C(=O)Nc2ccccc21 (centres undefined)	?	-9%	1%	5.2µM*	?
CCSC[C@H](NC(=O)[C@H](C)N)C(=O)N[C@@H](CC(=O)O)C(=O)N[C@H](C(=O)N[C@@H](C)C(=O)N[C@H](C(=O)N[C@@H](CSCC)C(=O)N[C@H](C(=O)N[C@H](C(=O)N[C@@H](Cc1cnc[nH]1)C(=O)N[C@@H](CCCNC(=N)N)C(=O)N[C@@H](CC(C)C)C(=O)N[C@@H](C)C(=O)NCC(=O)N[C@@H](CC(C)C)C(=O)N[C@@H](CC(C)C)C(=O)N[C@@H](CO)C(=O)N[C@@H](CCCNC(=N)N)C(=O)N[C@@H](CO)C(=O)NCC(=O)NCC(=O)N[C@H](C(=O)N[C@H](C(=O)N[C@@H](CCCCN)C(=O)N[C@@H](CC(N)=O)C(=O)N[C@@H](CC(N)=O)C(=O)N[C@@H](Cc1ccccc1)C(=O)N[C@H](C(=O)N1CCC[C@H]1C(=O)N[C@H](C(=O)N[C@@H](CC(N)=O)C(=O)N[C@H](C(=O)NCC(=O)N[C@@H](CO)C(=O)N[C@@H](CCCCN)C(=O)N[C@@H](C)C(=O)N[C@@H](Cc1ccccc1)C(N)=O)C(C)C)[C@@H](C)O)C(C)C)C(C)C)C(C)C)[C@@H](C)O)C(C)C)[C@@H](C)O)[C@@H](C)O	/	-1%	-2%	/	/
Cc1cccc(NS(=O)(=O)c2ccc(C)c(C(=O)N3CCN(C(=O)c4ccco4)CC3)c2)c1	0%	/	/	2%	/
N#Cc1c(Nc2ccccc2)[n+]([O-])c2ccc(Cl)cc2[n+]1[O-]	16%	/	/	2.9µM*	/
CC(=O)N/N=C/c1cc(C)n(-c2ccc(Br)cc2)c1C	?	-1%	5%	0%	0%
COCCn1nnnc1C(CC(C)C)N1CCN(c2nc3ccccc3s2)CC1 (centres undefined)	1%	-1%	?	-1%	3%
COc1ccc(CSCC(=O)N/N=C/c2ccc(OCC(=O)N3CCCCC3)cc2)cc1	21µM*	-10%	4%	?	-8%
Cc1ccc(-n2c(-c3ccccc3)c[n+]3c2CCc2ccccc2-3)c(C)c1	22%	7.1µM*	?	26%	?
Cc1cc(C)c(S(C)(=O)=O)c(NN)n1	-1%	-22%	2µM*	-19%	?
COc1ccc(N/N=C/c2c(C(=O)O)ccc3ccccc23)cc1	?	4.5µM*	1.4µM*	?	?
COc1ccc(-n2nc3c(N4CCC(C(=O)NCC(C)c5ccccc5)CC4)nnc(C)c3c2C)cc1 (centres undefined)	?	20µM*	-31%	?	-22%
c1ccc(-c2ccc(-c3cnc4n3CCCCC4)cc2)cc1	?	11µM*	6.3µM*	-2%	?
O=C(Nc1nc(COc2ccccc2)cs1)c1ccccc1F	-1%	-6%	-1%	-5%	?
Cc1ccc(OCC(=O)c2ccc(Cl)s2)c([N+](=O)[O-])n1	?	20µM*	?	?	13%
O=c1c2ccccc2oc2cc(-c3ccc4[nH]ccc4c3)ccc12	?	/	/	4.1µM*	/
